# Source: PubChem BioAssay (The Scripps Research Institute Molecular Screening Center)
# The list is not random: actives were taken first. Their share in the collection is about 3.5%.
# MITF primary: MITF inhibitors, primary screen, biochemical, AlphaScreen, human; Microphthalmia-associated transcription factor (Homo sapiens), O75030; AlphaScreen MITF homodimerization, bead proximity signal; inhibition, % at 2.6 µM; hit rate 0.91% among 650,000; AID 1259374, 2018; in the data active = inhibition above about 50%
# Target sequence (O75030 whole entry, looked up): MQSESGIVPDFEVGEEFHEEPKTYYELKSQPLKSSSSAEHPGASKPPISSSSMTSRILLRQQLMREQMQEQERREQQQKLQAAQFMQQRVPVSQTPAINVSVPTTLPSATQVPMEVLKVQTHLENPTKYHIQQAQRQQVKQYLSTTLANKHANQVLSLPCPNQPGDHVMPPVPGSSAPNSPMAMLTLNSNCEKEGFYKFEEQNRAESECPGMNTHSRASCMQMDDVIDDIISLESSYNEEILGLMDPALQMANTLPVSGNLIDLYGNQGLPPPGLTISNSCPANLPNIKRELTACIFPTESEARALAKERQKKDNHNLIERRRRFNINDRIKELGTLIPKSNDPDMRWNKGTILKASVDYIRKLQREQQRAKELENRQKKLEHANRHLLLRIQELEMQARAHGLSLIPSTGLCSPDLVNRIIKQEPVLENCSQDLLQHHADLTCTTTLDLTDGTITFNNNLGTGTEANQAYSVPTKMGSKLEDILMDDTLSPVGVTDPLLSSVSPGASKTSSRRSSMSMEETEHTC
# TEAD-YAP inh: TEAD-YAP interaction inhibition, primary screen, TEAD-YAP interaction inhibitor project, luminescence, HEK-TIYL cells; hit rate 1.4% among 640,000; inhibition, % at 9.12 µM; TEAD-Gal4/YAP UAS-luciferase luminescence; AID 1259422, 2018; in the data active = inhibition above about 32%
# FBW7 act: FBW7 E3 ligase activators, primary screen, biochemical, AlphaScreen, human; AlphaScreen FBW7–phospho-cyclin E peptide binding, activator screen; AID 1259310, 2017; normalized activity (activation), % at 26.1 µM; hit rate 0.13% among 650,000; in the data active = normalized activity above about 1.9%;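 also: purified mutant Fbw7 with reduced substrate affinity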
# GPR151 activ: activators of human GPR151, primary screen, cell-based, PathHunter beta-arrestin, luminescence; hit rate 1% among 650,000; G-protein coupled receptor 151 (Homo sapiens), Q8TDV0; PathHunter beta-arrestin GPR151 cells; activation, % at 11.2 µM; in the data active = activation above about 4.9%
# MITF inh conf: MITF inhibitors, retest of hits, confirmation, biochemical, AlphaScreen, triplicate; shares compounds with MITF primary; AlphaScreen MITF homodimerization, biotin/His-MITF beads; inhibition, % at 2.6 µM; hit rate 16% among 4,700;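 active = inhibition above a cutoff derived from the DMSO control wells, cut at about 28% in these data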;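 also: inhibitors lower the bead chemiluminescence by keeping MITF from dimerizing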
# AlphaScreen DR: AlphaScreen optical interference compounds, dose response, counter-screen, biochemical, HTS; shares compounds with MITF primary; AlphaScreen optical interference counterscreen, cell-free; IC50, µM; hit rate 6% among 480; call rule not given here
# AlphaScreen intf2: AlphaScreen optical interference compounds, counter-screen for MITF inhibitor project, biochemical, triplicate | shares compounds with MITF primary | LysRS AlphaScreen counterscreen, signal interference | inhibition, % at 2.6 µM | hit rate 7.6% among 4,700;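 active = inhibition above a cutoff derived from the DMSO control wells, cut at about 30% in these data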
# Hits are given with their value; . = inactive; / = not tested or not shown.
SMILES,MITF primary,TEAD-YAP inh,FBW7 act,GPR151 activ,MITF inh conf,AlphaScreen intf2,others
O=C(CNc1ccccc1)c1ccc(Cl)cc1,.,.,.,.,/,/,
Oc1ccc(Br)cc1CN1CCC(N2CCCCC2)CC1,.,.,.,.,/,/,
O=C(c1cc(Cl)cc(Cl)c1)N1CCN(C(=O)c2cc(Cl)cc(Cl)c2)CC1,.,.,.,.,/,/,
COC(=O)c1ccccc1NC(=O)c1ccccc1OC,.,.,.,.,/,/,
OC(COc1ccccc1F)CN1CCN(c2ccccc2)CC1 (configuration not stated),.,.,.,.,/,/,
Cc1ccnc(SC2CC(=O)N(c3ccc(C)c(C)c3)C2=O)n1 (configuration not stated),.,.,.,.,/,/,
NC(=O)c1ccc(NC(=O)CSc2nnc(-c3ccc(Cl)cc3)n2N)cc1,.,.,.,.,/,/,
CC(C)(C)c1ccc(C(=O)Nc2ccc(NC(=O)c3ccc4ccccc4c3)cc2)cc1,.,.,.,.,/,/,
N#Cc1cc([N+](=O)[O-])ccc1NC(=O)COC(=O)c1cc(-c2ccco2)nc2ccccc12,51,.,.,.,41,.,AlphaScreen DR=.
COc1cc(CN2CCN(Cc3ccc(SC)cc3)CC2)cc2c1OCO2,65,.,.,.,.,.,
CCCCCCN(CCCCCC)CC(=O)Nc1c2c(nc3ccccc13)CCC2,71.2,.,.,.,.,.,
CCOc1ccc(-n2c(=S)sc3c(=O)n(-c4ccc(C)cc4)c(SCC(=O)N(CC)CC)nc32)cc1,.,.,.,.,/,/,
COC(=O)c1cccc(I)c1C(=O)OC,.,.,.,.,/,/,
CN(C)C(CNCC(=O)N1CCc2ccccc21)c1ccco1 (configuration not stated),62,.,.,.,.,.,
CCOC(=O)c1c(-c2ccc(C)c(C)c2)csc1NC(=O)CN1CCN(C)CC1,90,.,.,.,.,.,
COc1ccc(-n2nc(C(=O)NCC(=O)N3CCCC3)c3ccccc3c2=O)c(OC)c1,.,.,.,.,/,/,
CSc1nsc(N/N=C/c2ccccc2)c1C#N,.,.,.,.,/,/,
COc1ccc(CCNC(=O)CSc2nc3ccccc3c(=O)n2NC(=O)Cc2ccccc2)cc1OC,.,.,.,.,/,/,
COC(=O)c1c(NC(=S)N2CCN(C(=O)C3CCCO3)CC2)sc2c1CCC2 (configuration not stated),.,.,.,.,/,/,
O=S(=O)(c1ccccc1)N1CCN(C(=S)c2cccc(Br)c2)CC1,.,.,.,.,/,/,
CC(C)CCC1=NN(C(=O)C(=O)NCCc2ccccc2)C(O)(C(F)(F)F)C1 (configuration not stated),.,.,.,.,/,/,
CC(C)=C1C2CC2C2C(C(=O)O)C12 (configuration not stated),60,.,.,.,.,.,
COCCC(=O)NC(C)c1nnc2n1CCN(Cc1cccc(C(F)(F)F)c1)CC2 (configuration not stated),.,.,.,.,/,/,
COc1ccc(C(=O)Nc2ccccc2)cc1S(=O)(=O)Nc1cc(C)on1,69,.,.,.,.,.,
O=C1C(C=Nc2ccc(F)cc2)=C(O)c2ccccc21,.,.,.,.,/,/,
SMILES,MITF primary,TEAD-YAP inh,FBW7 act,GPR151 activ,MITF inh conf,AlphaScreen intf2,others
CN(CCc1ccccn1)Cc1ccc(Cl)cc1,82.6,.,.,.,.,.,
c1ccc(OCCNCCN2CCOCC2)cc1,.,.,.,.,/,/,
COc1ccc(OC)c(/C=N\NC(=O)CNc2ccccc2C)c1,63,.,.,.,.,.,
CC1Cc2ccccc2N1C(=O)CNCC(c1ccccc1)N(C)C (configuration not stated),67,.,.,.,.,.,
O=C1Nc2c(C(=O)O)cccc2C1=O,71,.,.,.,68,.,AlphaScreen DR=.
CCS(=O)(=O)N1CCN(C(C)CCc2ccccc2)CC1 (configuration not stated),51.1,.,.,.,.,.,
CCOC(=O)c1cnc2c(OC)cccc2c1NCCCOC,.,.,.,.,/,/,
COc1cc(/C=N/N=C2\NC(=O)C(CC(=O)O)S2)ccc1OCc1ccc(C)cc1 (configuration not stated),66,.,.,.,45,.,AlphaScreen DR=.
O=Cc1ccccc1-c1ccc(NCCc2ccccc2)nc1,.,.,.,.,/,/,
C1=CC2CC1CC2CN1CCN(Cc2ccncc2)CC1 (configuration not stated),78.7,.,.,.,.,.,
COc1ccc(CCN2COc3c(cc(Cl)c4cccnc34)C2)cc1OC,68,39,.,.,94,100,
O=C(c1cccnc1)N1CCN(Cc2ccccc2C(F)(F)F)CC1,53.0,.,.,.,.,.,
COc1ccccc1N1CCN(C2CCCN(C(=O)C3CCCCC3)C2)CC1 (configuration not stated),.,.,.,.,/,/,
COc1cccc(-c2cn3nc(C)c(C)nc3n2)c1,.,.,.,.,/,/,
CCC1CN(CCC(=O)NC(C)Cc2cccnc2)Cc2ccc(Cl)cc2O1 (configuration not stated),.,.,.,.,/,/,
CCC(=O)c1ccc(OCC(O)CN2CCN(c3ccccc3OC)CC2)cc1 (configuration not stated),.,.,.,.,/,/,
COc1cc(CN2CCN(Cc3ccc(Br)cc3)CC2)cc2c1OCO2,69,.,.,.,.,.,
Cc1ccc(C(=O)COC(=O)C(C(C)C)N2C(=O)C3C4C=CC(C4)C3C2=O)cc1[N+](=O)[O-] (configuration not stated),82.0,.,.,.,.,.,
Oc1ccc(CCNc2cc(-c3cccs3)ncn2)cc1,59,.,.,.,44,.,AlphaScreen DR=.
COc1cc(Nc2ccc(-n3cc(CC(=O)Nc4ccccc4)c4ccccc43)nn2)cc(OC)c1OC,.,.,.,.,/,/,
Cc1c(C(=O)N2CCN(c3ccc(-c4ccccn4)nn3)CC2)cnn1-c1ccccc1,75,.,.,.,96,101,
Clc1cc2c(c3ncccc13)OCN(C1CCCC1)C2,97,66,.,.,99,101,
CCN1CCN(CCCCOc2ccccc2OC(C)C)CC1,51,.,.,.,.,.,
O=C(Nc1ccc2c(c1)OCO2)c1cnsn1,.,.,.,.,/,/,
COc1cccc(NC(=O)C(=O)NCc2cccnc2)c1,.,.,.,.,/,/,
CC1CCCC(N2CCN(Cc3ccc4c(c3)OCO4)CC2)C1 (configuration not stated),67.7,.,.,.,.,.,
CCC(C)c1ccccc1OCCOCCN1CCOCC1 (configuration not stated),76,.,.,.,.,.,
O=C(c1ccc2nc(-c3ccco3)c(-c3ccco3)nc2c1)N1CCSCC1,87,.,.,.,72,.,AlphaScreen DR=.
OCCN(Cc1ccccc1)Cc1cccc(F)c1,57.0,.,.,.,.,.,
CCN(Cc1ccncc1)Cc1ccc2c(c1)CN(C(=O)C1CCC1)CCO2,.,.,.,.,/,/,
